RGS7-Gao reg: RGS7-Galphao binding modulators, primary screen, biochemical, multiplexed bead flow cytometry; 220,000 tested, 0.35% active; actives lie on both sides; Guanine nucleotide-binding protein G(o) subunit alpha (Homo sapiens), P09471; binding response (% of control), % at 10 µM; AID 1439, 2008; in the data active = binding response below about 49% or above about 150%; inconclusive = no clear call, values can overlap the other calls; inactive = in between;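 note: fluorescent Galphao held in activated GDP-AlF4 state binding bead-coupled RGS7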
Target sequence (P09471 whole entry, looked up): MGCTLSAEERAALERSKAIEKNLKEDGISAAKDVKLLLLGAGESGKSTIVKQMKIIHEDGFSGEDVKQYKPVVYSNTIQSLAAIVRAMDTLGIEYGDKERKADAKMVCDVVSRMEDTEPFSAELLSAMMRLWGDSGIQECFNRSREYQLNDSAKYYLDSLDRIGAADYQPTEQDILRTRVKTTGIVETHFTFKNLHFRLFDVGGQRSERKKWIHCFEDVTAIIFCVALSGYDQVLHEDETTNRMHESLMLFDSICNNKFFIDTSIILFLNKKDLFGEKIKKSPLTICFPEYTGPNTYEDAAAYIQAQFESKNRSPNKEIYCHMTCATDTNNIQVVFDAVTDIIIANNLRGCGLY
RGS8-Gao: RGS8-Galphao binding modulators, primary screen, biochemical, multiplexed bead flow cytometry; actives lie on both sides; response (percent of control binding), % at 10 µM; 220,000 tested, 0.34% active; in the data active = response below about 60% or above about 140%; inactive = in between;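 note: Galphao activated as the GDP aluminium fluoride complex binding bead-coupled RGS8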
RGS4-Gao reg: modulators of RGS4 binding to Galphao, primary screen, biochemical, multiplexed bead flow cytometry; Guanine nucleotide-binding protein G(o) subunit alpha (Homo sapiens), P09471; actives lie on both sides; binding response (% of control), % at 10 µM; 220,000 tested, 0.33% active; AID 1415, 2008; in the data active = binding response below about 49% or above about 150%; inactive = in between;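 note: fluorescent Galphao activated with aluminum fluoride binding bead-coupled RGS4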
GSH fluor: compound fluorescence on glutathione beads, profiling panel, artefact control, biophysical, 488/530 nm, flow cytometry. GSH beads flow cytometry, compound fluorescence 488/530 nm; stronger effect = higher value. fluorescence (KMESF) at 10 µM. 190,000 tested, 0.25% active; in the data active = fluorescence above about 89;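 note: glutathione beads carrying GST-tagged Bcl family fusion proteins plus one bare bead set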
RGS16-Gao HTS: modulators of RGS16 binding to Galphao, primary screen, biochemical, human proteins, multiplexed bead flow cytometry. bead-based flow cytometry RGS16-Galphao binding, fluorescence; actives lie on both sides. 220,000 tested, 0.38% active. binding response (% of control), % at 10 µM;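 note: Galphao activated by GDP with aluminum fluoride before binding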
Avidin fluor: green autofluorescence of compounds with avidin beads – biophysical, 488/530 nm, flow cytometry, artefact control, profiling panel. compound fluorescence 488/530 nm; stronger effect = higher value. fluorescence (KMESF) at 10 µM. 220,000 tested, 0.38% active; in the data active = fluorescence above about 47
RGS-Gao: modulators of RGS–Galpha-o binding, primary screen, biochemical, multiplexed beads, flow cytometry, RGS4/7/8/16/19. multiplexed bead flow cytometry. RGS4–Galpha-o binding response, % at 10 µM. shares compounds with RGS16-Gao HTS. 1,600 tested, 99% active. AID 1504, 2009;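 note: fluorescently labeled Galpha-o bound to GDP with aluminium fluoride binding biotinylated RGS beads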
Target sequence (P09471 whole entry, looked up): as above
Target sequence (P49798 whole entry, looked up): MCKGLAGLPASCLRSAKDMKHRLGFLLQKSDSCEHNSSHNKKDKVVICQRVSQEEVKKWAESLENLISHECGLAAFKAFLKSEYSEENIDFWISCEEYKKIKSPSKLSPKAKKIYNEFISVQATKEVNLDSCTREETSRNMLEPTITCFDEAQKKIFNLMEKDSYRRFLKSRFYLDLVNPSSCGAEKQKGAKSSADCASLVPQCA
Biotin-avidin: disruption of biotin probe capture by avidin, counter-screen for RGS protein interaction modulators, biochemical, flow cytometry, bead-based; shares compounds with RGS16-Gao HTS; streptavidin beads, fluorescein-biotin binding; 1,700 tested, under 10 active; inhibition, % at 10 µM;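 active = inhibition above 50%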;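 note: median green fluorescence of gated singlet beads compared with DMSO control wells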
RGS8-Gao single: RGS8-Galphao binding modulators, confirmation, biochemical, multiplexed bead flow cytometry, single concentration. binding response (% of control), % at 10 µM. 1,700 tested, 3% active. AID 1836, 2009. bead-based flow cytometry RGS8-Galphao binding, fluorescence; actives lie on both sides. shares compounds with RGS16-Gao HTS; in the data active = binding response below about 72% or above about 130%; inactive = in between;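 note: Galphao activated as GDP AlF4 complex before binding bead RGS8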
RGS7-Gao confirm: RGS7-Galphao binding modulators, confirmation, biochemical, multiplexed bead flow cytometry, single concentration. response (percent of control binding), % at 10 µM. AID 1837, 2009. shares compounds with RGS16-Gao HTS. bead-based flow cytometry RGS7-Galphao binding; actives lie on both sides. 1,700 tested, 7.8% active; in the data active = response below about 75% or above about 130%; inactive = in between;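 note: fluorescent Galphao activated with GDP and aluminum fluoride binding bead-coupled RGS7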
RGS16-Gao conf: modulators of RGS16-Galphao protein binding, confirmation, biochemical, single concentration, multiplexed bead flow cytometry; 1,700 tested, 4% active; AID 1838, 2009; response (% of control binding), % at 10 µM; bead-based flow cytometry; actives lie on both sides; shares compounds with RGS16-Gao HTS; in the data active = response below about 74% or above about 130%; inactive = in between;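 note: Galphao activated as the GDP aluminium fluoride complex binding bead-coupled RGS16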
RGS4-Gao confirm: modulators of RGS4-Galphao protein binding, confirmation, biochemical, single concentration, multiplexed bead flow cytometry; shares compounds with RGS16-Gao HTS; actives lie on both sides; binding response (% of control), % at 10 µM; 1,700 tested, 4% active; AID 1840, 2009; in the data active = binding response below about 74% or above about 130%; inactive = in between
RGS19-Gao conf: regulators of RGS19-Galphao binding, confirmation, biochemical, single point, multiplexed bead flow cytometry; shares compounds with RGS16-Gao HTS; 1,700 tested, 5% active; response (percent of control binding), % at 10 µM; bead-based flow cytometry RGS19-Galphao binding; actives lie on both sides; in the data active = response below about 50% or above about 160%; inactive = in between
Hits are given with their value; – = inactive; ? = inconclusive; · = not tested or not shown; [ ] = another dose, or the depositor's remark. A selection: hits, their analogues and other compounds. The true share with any hit is near 1.2%. Unless noted, the rule behind the calls is not given here.

SMILES	RGS7-Gao reg	RGS8-Gao	RGS4-Gao reg	GSH fluor	RGS16-Gao HTS	Avidin fluor	RGS-Gao	Biotin-avidin	RGS8-Gao single	RGS7-Gao confirm	RGS16-Gao conf	RGS4-Gao confirm	RGS19-Gao conf
O=C(NCCc1ccncc1)Nc1ccccc1Cl	194[activator]	–	–	–	–	126	88	–	–	–	–	–	–
CCc1nc(SCC(=O)c2ccccc2)c2ccccc2n1	–	–	–	–	–	–	·	·	·	·	·	·	·
CC(C)[C@H](Nc1ncnc2c1oc1ccccc12)C(=O)O	?	–	–	·	–	–	·	·	·	·	·	·	·
COC(=O)c1c(C(=O)NCc2ccccc2)ncn1CC(O)COc1ccccc1 (stereo not drawn)	–	–	–	–	-175	–	58	–	–	74	–	–	–
C=CCn1c(NC(=O)c2ccc(C)cc2)c(C#N)sc1=N	–	–	–	–	–	–	·	·	·	·	·	·	·
Cc1nn(Cc2ccc(F)cc2)c2sc(C(=O)Nc3ccccc3N3CCOCC3)cc12	–	–	–	–	15	–	89	–	–	–	–	–	–
CCCN1Cc2cccc(C(=O)Nc3ccc(CC)cc3)c2C1=O	–	–	–	–	–	–	·	·	·	·	·	·	·
O=C(NCc1ccc2c(c1)OCO2)NC12CC3CC(CC(C3)C1)C2	–	149[activator]	–	–	–	–	136	–	–	–	–	–	223[activator]
CCCCOCP(=O)(CCCC)COCCCC	24.6	31.6	23.7	–	–	–	·	–	–	–	–	–	–
O=S(=O)(N/N=C/c1ccc(F)cc1)c1ccccc1	–	–	–	–	–	–	·	·	·	·	·	·	·
CCOC(=O)C(NCCCO)c1ccccc1 (stereo not drawn)	·	·	·	–	·	·	·	–	–	–	–	–	–
Nc1ccccc1SCC(=O)Nc1nccs1	–	–	–	–	–	–	·	·	·	·	·	·	·
O=C(CN1CCN(c2ccccc2O)CC1)NC(c1ccccc1)c1ccccc1	–	–	–	–	243.7[activator]	–	114.4	–	–	–	–	–	–
Cc1cccc(C(=O)N2CCN(c3ccc(N4CCOCC4)nn3)CC2)c1	?	37.1	29.3	·	21.9	–	·	–	–	–	–	–	–
CC[n+]1c(/C=C/Nc2ccccc2)sc2ccccc21	–	–	–	–	–	–	·	·	·	·	·	·	·
Cc1oc2ccc(O)c(CN(C)C)c2c1C(=O)c1ccccc1	–	152.9[activator]	–	–	–	–	123.2	–	–	–	–	–	–
CCOC(=O)C1=C(C)N=C2SC(CC)C(=O)N2C1c1cccc(F)c1 (stereo not drawn)	·	·	·	–	·	·	·	–	–	–	–	–	–
NNc1nc2sc3c(c2c(=O)[nH]1)CCc1ccccc1-3	–	–	–	–	–	–	·	·	·	·	·	·	·
CCOC(=O)c1sc(NC(=O)Nc2ccc(F)cc2)nc1C	–	–	–	–	25	–	91	–	–	–	–	–	–
COc1ccc(N=C(N(C)C)P(=O)(N(C)C)N(C)C)cc1	–	150[activator]	–	–	–	–	138	–	–	–	–	–	–
O=C(Nc1ccccc1Br)C1CCN(C(=O)Cc2ccccc2)CC1	–	–	–	–	21	–	97	–	–	–	–	–	–
Cn1c(=O)c2c(nc(N3CCc4ccccc4C3)n2C)n(C)c1=O	–	–	–	–	–	–	·	·	·	·	·	·	·
Cc1ccc(-n2c(Cn3c(C)nc4ccccc43)n[nH]c2=S)cc1	–	–	–	–	-1.4	–	86	–	–	–	–	–	–
O=C(COC(=O)C1=COCCO1)Nc1ccc(Oc2ccccc2)cc1	–	–	–	–	–	–	·	·	·	·	·	·	·
Cc1scc(C(=O)NNC(=S)NCC2CCCO2)c1-c1ccccc1 (stereo not drawn)	–	–	–	–	22.5	–	97.9	–	–	–	–	–	–
SMILES	RGS7-Gao reg	RGS8-Gao	RGS4-Gao reg	GSH fluor	RGS16-Gao HTS	Avidin fluor	RGS-Gao	Biotin-avidin	RGS8-Gao single	RGS7-Gao confirm	RGS16-Gao conf	RGS4-Gao confirm	RGS19-Gao conf
Cc1onc(-c2c(Cl)cccc2Cl)c1C(=O)c1ccccc1	?	–	–	·	–	–	·	·	·	·	·	·	·
C=CCn1c(-c2cc(-c3ccc(C)cc3)nc3ccccc23)n[nH]c1=S	?	–	–	–	–	–	·	·	·	·	·	·	·
Cc1ccccc1CSc1nn2c(=O)c(C)nnc2s1	211[activator]	–	–	–	–	–	116	–	–	–	–	–	–
COc1cc(C(=O)Nc2ccc(-n3cnnn3)c(C)c2)cc(OC)c1OC	28.1	40.7	25.1	–	24.0	–	·	–	–	–	–	–	–
C#CCOCCOCCOCCNc1nc(N2CCN(C(=O)C(Cc3cc4ccccc4[nH]3)n3cc(C(N)C(C)CC)nn3)CC2)nc(N2CCN(C(=O)C(Cc3cc4ccccc4[nH]3)n3cc(C(N)C(C)CC)nn3)CC2)n1 (stereo not drawn)	–	–	–	–	–	–	·	·	·	·	·	·	·
Cc1cc(NC(=O)c2cc(-c3cccs3)nc3ccccc23)no1	256[activator]	–	–	–	–	233	95	–	–	–	–	–	–
Cc1ccc(CNC(=O)c2ccc(CNc3c(N4CCCC4)c(=O)c3=O)cc2)cc1	–	–	–	–	–	–	·	·	·	·	·	·	·
O=C1OC2(CCCCC2)OC(=O)C1=CNc1nc2ccccc2s1	–	–	–	–	–	–	·	·	·	·	·	·	·
C=C(C)c1cccc(C(C)(C)NC(=O)N2CCCCC2CC)c1 (stereo not drawn)	–	172[activator]	–	–	–	–	142	·	·	·	·	·	·

Compound activity (PubChem)
